Experimental data reported in PubChem BioAssay AID1566 (Sanford-Burnham Center for Chemical Genomics, 2009).
Hit rate of the full screen: of about 290,000 compounds, about 1,800 (0.62%) were called active. Many of the other results were omitted from the sample, so actives are more common in it than they were. Unmarked numbers belong to inactive results. Rule as the data show it: active = inhibition above about 50%; inactive = the rest.

test: inhibition of NOD2-driven NF-kB reporter – cell-based, luminescence, uHTS, HEK293 (AID 1566); conditions: HEK293 NOD2/NF-kB luciferase reporter, at 4 µM, active compounds read high

Row | Structure (SMILES) | inhibition
1 | COc1ccc(-c2ncccc2O)cc1 | -2.7%
2 | Cc1cccc(Oc2ccc(NC(=O)c3ccccc3C(=O)O)cc2)c1C | 8.6%
3 | COc1ccccc1-c1nc(C#N)c(N2CCN(c3ccccc3)CC2)o1 | -1.7%
4 | Cn1c(=O)c(C(=O)Nc2cnccn2)c(O)c2ccccc21 | -39.4%
5 | Cc1ccc(C)c(S(=O)(=O)N2CCCOC2CNC(=O)C(=O)NCc2ccncc2)c1 (stereo not drawn) | 11.8%
6 | C#CCOc1c(Cl)cc(/C=C2/C(=O)ON=C2C)cc1OC | 6.6%
7 | O=S(=O)(Nc1ccc(N2CCOCC2)cc1)c1ccc(F)cc1F | -1.9%
8 | COc1ccc(S(=O)(=O)N2CCC(N3CCN(c4ccccc4)CC3)CC2)cc1 | 16.7%
9 | O=C1CCCCC1Sc1nnc(-c2ccc3c(c2)OCO3)o1 (stereo not drawn) | 71.3% (active)
10 | CCOC(=O)CN1C(=O)S/C(=C/c2ccc(O)c([N+](=O)[O-])c2)C1=O | -11.2%
11 | CCOc1cc(/C=C2\C(=N)N3N=C(C)SC3=NC2=O)ccc1OCCOc1cccc(OC)c1 | 7.2%
12 | O=C(NC1CCCCC1)C(c1ccc(O)cc1)N(C(=O)c1cnccn1)c1cccc(F)c1 (stereo not drawn) | 3.4%
13 | Cc1nc(SCC(=O)N2CCCCC2)c2c(C)c(C)sc2n1 | 22.8%
14 | C/C(=N/NC(=O)Cc1c(C)[nH][nH]c1=O)c1ccc(O)cc1 | -3%
15 | O=C(/C=C/c1ccccc1)NC(=S)Nc1ccccc1O | 0.9%
16 | Cc1ncc(CO)c(/C=N/Nc2ccc(C(F)(F)F)cn2)c1O | 59.1% (active)
17 | CCN1CCN(c2ncnc3sc(C)c(-c4ccccc4)c23)CC1 | 35.6%
18 | O=C1Nc2ccccc2S/C1=C\C(=O)N1CCCC1 | -4%
19 | Cc1cc(C=C2C(=O)CCCC2=O)c(C)n1-c1ccccc1 | 1.8%
20 | S=C(NCc1cccnc1)Nc1cccc2ccccc12 | -6.2%
21 | COc1cc(COc2ccc(-c3nnco3)cc2)ccc1OC(F)F | 6.2%
22 | Cc1ccc(NC(=O)c2cc3ccccc3oc2=O)cc1S(=O)(=O)N(C)C | 85.6% (active)
23 | Cc1ccc2nc(NC(=O)CCCc3nc4ccccc4s3)sc2c1 | -14.6%
24 | CC(=O)Nc1cccc(NC(=O)CSc2nnc(NC(=O)C3CC3)s2)c1 | 2.1%
25 | CCC(CNc1cc(OC)cc2cccnc12)NC1CCCCC1 (stereo not drawn) | 74.6% (active)
26 | O=C(OCCCN1CCOCC1)c1ccc(O)c(O)c1 | 11.1%

Row | Structure (SMILES) | inhibition
27 | CC(C)[C@H](NC(=O)OC(C)(C)C)C(=O)N/N=C/c1cccc2nccnc12 | 10.5%
28 | CC(C)CN1CCNC(=O)C1CC(=O)NCCCN1CCCc2ccccc21 (stereo not drawn) | 3%
29 | CC(=O)c1c(C)[nH]c(C(=O)OCC(=O)Nc2cc(Cl)ccc2[N+](=O)[O-])c1C | 5.7%
30 | Cc1cccc(C(=O)c2cn[nH]c2-c2ccccc2O)c1 | -3.8%
31 | O=C(N/N=C/c1ccc([N+](=O)[O-])o1)C1CC1 | 23.5%
32 | O=C(CN1CCCCCCC1)N/N=C/c1ccc([N+](=O)[O-])o1 | 67.4% (active)
33 | Cc1ccc(NC(=O)C2=NNC(=O)CC2)cc1F | -17.2%
34 | CC(=O)Oc1ccc(OC(C)=O)c2c1CC(C)=C(C)C2 | 33.6%
35 | COC(=O)[C@H](C)NC(=O)NC1CCCc2ccccc21 (stereo partly drawn) | 3.2%
36 | COc1ccc(C)cc1NC(=O)CC(O)(C(F)(F)F)C(F)(F)F | 1.2%
37 | CN(C)N1C(N)=C(C#N)C(c2ccc(F)cc2)C2=C1CC(C)(C)CC2=O (stereo not drawn) | -11.2%
38 | Cc1nn(C(=O)CCCn2cc([N+](=O)[O-])cn2)c(C)c1Cl | 16.7%
39 | Cc1cc(C(=O)CN2C(=O)c3ccccc3C2=O)c(C)n1Cc1cccs1 | 19%
40 | Cc1ncc(CO)c(/C=N/N=C/c2ccccc2O)c1O | -28%
41 | COc1ccc(-n2c3c(cc(C#N)c2=O)C(=O)CCC3)cc1 | 6.2%
42 | c1cc2c(cc1C1=NNC(=NC3CC3)SC1)OCCO2 | 85.7% (active)
43 | CC(=O)c1c(C)[nH]c(C(=O)OCC(=O)Nc2ccc([N+](=O)[O-])cc2Cl)c1C | 11%
44 | NC(=O)c1ccc(NC(=O)Cc2csc(-c3ccccc3)n2)cc1 | 8%
45 | COc1ccc2cc(/C=C3\SC(=S)NC3=O)c(N3CCOCC3)nc2c1 | 42.8%
46 | CCN(CC)S(=O)(=O)c1cccc(C(=O)N[C@@H](C)c2nc3ccccc3[nH]2)c1 | 11.7%
47 | CC(C)(C)c1ccc(-n2ncc3c2CCCC3NC(=O)CN2CCCC2=O)cc1 (stereo not drawn) | 35.8%
48 | Nc1ccc2c(c1)N=[N+]([O-])c1cc(N)ccc1C2 | 4.2%
49 | O=C(N/N=C/c1ccccc1O)NC12CC3CC(CC(C3)C1)C2 | -29.5%
50 | CC(C(=O)NC1CCCCCC1)n1cc([N+](=O)[O-])cn1 (stereo not drawn) | 3.3%
51 | CCOC(=O)C1CCN(C(=O)COC(=O)c2ccc(Br)o2)CC1 | 20.2%
52 | CCCCn1c(SCC(=O)c2ccccc2)nc2ccsc2c1=O | 13.3%

Row | Structure (SMILES) | inhibition
53 | CCOc1ccc(CN(C(=O)c2oc3ccccc3c2C)C2CCS(=O)(=O)C2)cc1 (stereo not drawn) | -8.4%
54 | CC1CC(C)CN(C(=O)c2nn(C)c3c2CSc2ccccc2-3)C1 (stereo not drawn) | 51.5% (active)
55 | Cc1cc(Cl)c(S(=O)(=O)N2CCCC2)cc1OCC(=O)NC1CCCCC1 | 32.3%
56 | O=C1c2cc(F)ccc2-n2c1nc1ccccc1c2=O | 63.4% (active)
57 | CCOC(=O)c1ccc(NC(=O)C2CCCO2)cc1 (stereo not drawn) | -21.8%
58 | Cc1cc(C(=O)COC(=O)c2ccc[nH]c2=O)c(C)n1-c1ccc(F)cc1 | -12.8%
59 | Cc1ccc(OCC(=O)Nc2ccc(O)c(C(=O)O)c2)cc1C | 1.5%
60 | O=C(NN1CCOCC1)c1ccc(S(=O)(=O)N2CCCCC2)cc1 | 4.3%
61 | CCOC(=O)CNC(=S)N(CCCN1CCN(C)CC1)Cc1cccs1 | -1.4%
62 | Cn1c(=O)c2c(nc(SCC(=O)O)n2Cc2cc3c(cc2Cl)OCO3)n(C)c1=O | 3%
63 | O=C(O)c1ccccc1C(=O)c1ccc(-c2ccccc2)cc1 | 64.3% (active)
64 | CN(C)Cc1c(O)ccc2c(-c3ccccc3)cc(=O)oc12 | 1.4%
65 | CCCC(=O)N1CCN(c2ccc([N+](=O)[O-])cc2Cl)CC1 | -6.8%
66 | O=C(CSc1nc2ccccc2s1)CSc1nc2ccccc2s1 | 4.4%
67 | C=CCSc1nc2sc(C)c(C)c2c(=O)[nH]1 | 7.9%
68 | c1ccc(CNc2nc(NCc3ccccc3)c3ccccc3n2)cc1 | -4.4%
69 | O=C(Nc1ccc(Cl)cc1)c1ccncc1 | -5%
70 | Cc1nc2ncnn2c(N2CCN(C(c3ccccc3)c3ccccc3)CC2)c1C | 11.8%
71 | O=C(CNc1ccc(F)cc1)N/N=C/c1c(O)ccc2ccccc12 | 53.5% (active)
72 | Cc1cccc(-n2cc(C(=O)O)c(=O)cc2C)c1 | 1.7%
73 | N#CC(c1nc2ccccc2nc1N1CCCCC1)S(=O)(=O)c1ccc(Cl)cc1 (stereo not drawn) | 55.3% (active)
74 | CN1CCc2nc(NC(=O)COc3ccc4ccccc4c3)sc2C1 | -39.7%
75 | Cc1ccc(S(=O)(=O)N/N=C\c2ccc([N+](=O)[O-])o2)cc1 | 13.4%
76 | Cc1[nH]n(-c2cccc(Cl)c2)c(=O)c1-c1ccccc1 | 17.3%
77 | O=C(c1cc(-c2cccc(Cl)c2)on1)N1CCCCCC1 | -44.3%
78 | C=CCc1cccc2cc(C(=O)O)c(=O)oc12 | -2.5%

Row | Structure (SMILES) | inhibition
79 | COc1cc2c(cc1OC)C(COc1ccc(F)cc1)N(C(C)=O)CC2 (stereo not drawn) | 2.4%
80 | CC(C)NC(=O)NC(=O)COC(=O)c1c2c(nc3ccccc13)CCC2 | 51.1% (active)
81 | NS(=O)(=O)c1ccc(CCNc2ncnc3sccc23)cc1 | 34.1%
82 | Cc1ccc2oc(/N=C(\N)NC(=O)C3CC3)nc2c1 | 5.6%
83 | COc1cccc(CN2C(=O)C(C)N(C(=O)c3c(F)cccc3F)c3ccccc32)c1 (stereo not drawn) | 45.6%
84 | O=C(CSc1nnc(-c2ccc(F)cc2)o1)Nc1ccc(S(=O)(=O)N2CCCCCC2)cc1 | -4.4%
85 | O=C(CSc1ccc(-c2ccc(Cl)cc2)nn1)N1CCCc2ccccc21 | -10.9%
86 | COc1ccc(F)cc1CN1CCN(c2ncnc3scc(-c4ccccc4)c23)CC1 | 19.8%
87 | Cc1c(CC(=O)N[C@@H](CCCNC(N)=O)C(=O)O)c(=O)oc2cc3oc4c(c3cc12)CCCC4 | 14.7%
88 | CCOC(=O)c1sc2ccccc2c1OC(=O)c1ccccc1OC | 22.4%
89 | O=C(NCCc1ccccn1)c1ccc(OC2CCN(Cc3ccccn3)CC2)cc1 | 6.5%
90 | CCOC(=O)c1cnc2nc(C)[nH]n2c1=O | -11%
91 | CC1=CC(=C2C(=O)c3ccccc3C2=O)C=C(C)O1 | -31.6%
92 | O=C(COc1ccc2c3c(c(=O)oc2c1)CCCC3)N[C@@H](Cc1ccccc1)C(=O)O | 9.1%
93 | Cc1cccc(OCC(=O)N/N=C2/SCC(=O)N2Cc2ccco2)c1 | 14.5%
94 | C=CCN=C1NN=C(c2cc(C)n(CC=C)c2C)CS1 | 73.6% (active)
95 | O=[N+]([O-])c1ccc(-c2cnc3ccccc3n2)cc1 | -35.5%
96 | C(=N\Nc1ccc2ccccc2n1)/c1ccc2c(c1)OCCO2 | 67.8% (active)
97 | CC1CCN(S(=O)(=O)c2nnc(NC(=O)c3cccc([N+](=O)[O-])c3)s2)CC1 | 37.1%
98 | CCCCCCCC(=O)N/N=C/c1ccc([N+](=O)[O-])o1 | 16.9%
99 | COc1ccc(-n2nc(C(=O)NCC(=O)N3CCN(Cc4ccccc4)CC3)c3ccccc3c2=O)cc1 | -1.4%
100 | CCCN1C(=O)/C(=C/c2ccc(C)o2)SC1=Nc1ccc(OCC)cc1 | 1.9%
101 | Cc1oc(-c2ccc3c(c2)OCCO3)cc1C(=O)O | 79% (active)
102 | CCCc1ccc(-c2ccc(/C=C/C(=O)O)cc2)nc1 | 78.4% (active)
103 | Cc1sc(NC(=O)c2cccc([N+](=O)[O-])c2)c(C(N)=O)c1-c1ccc(C(C)(C)C)cc1 | 7.8%
